Only some compounds are listed: those with a hit (about 7.3% of all), similar ones and a draw of the others.
SMN2 splice enh: SMN2 splice variant enhancement | HEK293 SMN2-luciferase splicing reporter, luminescence, 30-36 h | Potency, µM (doses to about 46.1 µM), without a hit: at the top dose activity change, positive = activation, actives largely listed as activators | actives 2.8% (n = 210,000); also: % of control where 0% means no effect; nearly all actives have a fitted effect of over 55% in size
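HEK293 cells carry an SMN2 minigene-luciferase reporter in which exon 7 inclusion puts luciferase in frame. Cells were seeded at 2000 cells/well, attached for 10-12 hours, then exposed to compounds for 30-36 hours at 37C before ONE-Glo luminescence.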
NPC1 prom act: activators of NPC1 promoter. Huh7 NPC1 promoter luciferase reporter, 24 h. Potency, µM (doses to about 9.22 µM), inactives show at the top dose activation, most hits filed as activators. actives 2.4% (n = 320,000). AID 485313; also: % of control where 0% means no effect; nearly all actives have a fitted effect of over 60% in size
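Luciferase expression driven by the NPC1 promoter was measured in stably transfected Huh7 cells after a 24 h compound incubation, using a luciferase reagent and a luminescence read.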
Rab9 prom act: activates the Rab9 promoter; Huh7 Rab9 promoter-luciferase reporter, luminescence, 24 h; Potency, µM (titrated, usually from 9.22 µM), for the others: at the highest dose activation, negative = inhibition, usual class: activators; actives 2.8% (n = 320,000); AID 485297; also: % of control where 0% means no effect; nearly all actives have a fitted effect of over 60% in size
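Cell-based reporter: Huh7 stable for Rab9 promoter-driven luciferase, plated in reduced-serum medium with 10% FBS at 1500 cells/well, compound-treated 24 h at 37 °C, luminescence read after 10 min reagent.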
p53 reactivation: re-activators of mutant p53; H1299 p53-A138V BP100-luciferase reporter, luminescence, 24 h; Potency, µM (doses to about 92.2 µM), inactives show at the highest dose activity change, positive = activation, usual class: activators; actives 0.063% (n = 320,000); AID 504706; also: % of control where 0% means no effect; nearly all actives have a fitted effect of over 45% in size
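H1299 (p53-null), stable ts p53-A138V + BP100-Luc; 1000 cells/well, Opti-MEM/10% FBS; cpd 4 pt, 1:5; 24 h, 37 deg C, 5% CO2; detection reagent 10 min RT; luminescence.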
FLuc counter: counter-screen for miR-21 project: firefly luciferase inhibitors or activators | AID 588342 | purified FLuc, Km substrates, luminescence inhibition | P08659 | actives 6.9% (n = 360,000) | Potency, µM (doses to about 57.5 µM), without a hit: at the top dose activity change, negative = inhibition, actives largely listed as inhibitors;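 also: plate controls were vehicle for no effect and reference inhibitor for full effect; nearly all actives have a fitted effect of over 55% in size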
Target sequence (P08659 whole entry, looked up): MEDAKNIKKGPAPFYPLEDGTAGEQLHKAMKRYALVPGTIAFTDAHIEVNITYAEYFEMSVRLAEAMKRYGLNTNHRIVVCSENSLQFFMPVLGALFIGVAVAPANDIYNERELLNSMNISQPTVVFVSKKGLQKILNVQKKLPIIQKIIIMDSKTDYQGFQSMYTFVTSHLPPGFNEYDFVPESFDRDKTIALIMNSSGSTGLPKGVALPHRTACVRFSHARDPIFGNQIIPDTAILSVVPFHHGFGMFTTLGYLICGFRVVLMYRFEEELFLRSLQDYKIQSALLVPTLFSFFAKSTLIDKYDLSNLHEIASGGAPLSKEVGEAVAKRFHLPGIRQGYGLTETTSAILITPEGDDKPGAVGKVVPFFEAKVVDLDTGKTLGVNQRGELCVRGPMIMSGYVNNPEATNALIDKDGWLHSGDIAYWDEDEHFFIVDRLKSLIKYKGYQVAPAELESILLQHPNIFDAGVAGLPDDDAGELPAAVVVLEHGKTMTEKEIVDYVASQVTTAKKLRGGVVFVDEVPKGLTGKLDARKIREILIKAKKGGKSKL
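Biochemical qHTS of compounds, final roughly 60 µM downward over six points, against 10 nM purified firefly luciferase using Km concentrations of substrates (10 uM D-luciferin, 10 uM ATP) in Tris acetate pH 7.5 buffer; luminescence output.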
ELG1 genotox: genotoxicity induction in ELG1-luciferase HEK293T cells; HEK293T ELG1-luciferase reporter, luminescence, 16 h; Potency, µM (highest dose often 46 µM), inactives show top-dose activity change, positive = activation, actives largely listed as activators; actives 1.3% (n = 330,000); AID 504466; also: % of control where 0% means no effect; nearly all actives have a fitted effect of over 60% in size
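Cells (2,000/well) expressing the ELG1-luciferase fusion are dosed by pin tool and kept 16 hr at 37 °C, 5% CO2. Signal comes from ONE-Glo luciferase reagent after 30 min at room temperature.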
* = called active by the depositor; ? = inconclusive; nt = no result given; [ ] = dose if it differs, or a comment. Calls follow the shape of the dose curve; as a rule, active = well fitted curve in the direction sought with a large enough effect; inconclusive = small, poorly fitted or top-dose-only effect, or another doubt; inactive = no such curve, though single readings can be large; an effect the other way counts as inactive or inconclusive. Potency is read from the fitted curve at half-maximal effect.

SMILES | SMN2 splice enh | NPC1 prom act | Rab9 prom act | p53 reactivation | FLuc counter | ELG1 genotox
COc1ccccc1N1CCN(C(=O)c2ccc(-c3nc4ccccc4s3)o2)CC1 | nt | -3.5% | 24.4% | ? | 13.5µM* | -6.5%
Cc1cc(C(=O)C(=O)O)c(C)n1-c1ccc(Cl)cc1 | 8.5% | 0.0% | -9.0% | -2.5% | -7.0% | 2.4%
COc1ccccc1-c1cc(C(=O)NC(C)C)no1 | 28.6% | 3.16µM* | 2.82µM* | 7.3% | 13.5µM* | ?
CC1Sc2ccc(S(=O)(=O)CCC(=O)Nc3ccc(C(C)C)cc3)cc2NC1=O (stereo unspecified) | nt | -1.4% | -0.8% | ? | 2.4% | -6.9%
COc1cccc(CNC(=O)CCCC(=O)NC(C)CCc2ccccc2)c1 (stereo unspecified) | nt | -1.4% | 0.2% | 1.1% | -12.2% | 0.6%
O=C(OCC(=O)c1ccc[nH]1)c1ccc(Br)cc1 | nt | -0.3% | 3.0% | 0.4% | ? | 3.2%
Cc1ccc2cn[nH]c2c1[N+](=O)[O-] | 4.3% | 0.5% | -0.1% | -2.9% | -8.7% | 2.5%
CC(C)Oc1ccc(C(=O)/C=C2/C(=O)Nc3ccccc32)cc1 | nt | 0.8% | 6.1% | 9.4% | 5.36µM* | ?
O=C(CO)N/N=C/c1ccc(Cl)cc1 | 11.2% | 0.2% | 3.1% | 1.1% | -3.2% | 2.8%
CC(C)Oc1ccc(-c2cc(C(=O)NCCN3CCOCC3)c3ccccc3n2)cc1 | 29.0% | ? | 25.1% | 3.9% | 1.51µM* | 5.6%
COc1ccc(N/C=C2/CCCCC2=O)cc1 | 42.0% | ? | ? | ? | 15.1µM* | 2.8%
O=C(c1ccc(-c2nc3ccccc3s2)s1)N1CCOCC1 | nt | 0.0891µM* | ? | -8.7% | 0.379µM* | ?
COc1ccc(/C=N/OCC(=O)Nc2ccc3c(c2)OCO3)c(OC)c1 | -3.9% | -3.6% | -2.2% | -3.4% | -3.2% | -4.3%
CCCC(=O)Nc1nnc(/C=C/c2ccc(OC)cc2)s1 | nt | 22.5% | 17.3% | 3.6% | ? | 2.4%
Cc1ccsc1C(=O)OCC(=O)NCCC1=CCCCC1 | 20.2% | 21.9% | 22.0% | ? | 12µM* | ?
O=C(N/N=C/c1ccc(-c2ccccc2C(=O)O)o1)c1cccs1 | 6.3% | 15.0% | 3.2% | ? | 13.5µM* | 3.5%
O=c1c2ccccc2nc(SCc2nc3ccccc3s2)n1CCCO | 14.1µM* | ? | 2.82µM* | ? | 13.5µM* | ?
Cc1cccc(NC(=O)Nc2ccccc2)n1 | nt | ? | ? | ? | 12µM* | ?
Cn1nc(C(=O)Nc2sc3c(c2C#N)CCCC3)ccc1=O | -14.5% | 16.9% | 28.8% | 3.3% | 5.36µM* | ?
Cc1ccc2c(c1)N(C(=O)CCC(=O)NCc1ccccn1)CC(C)O2 (stereo unspecified) | nt | -4.7% | -0.1% | nt | 5.1% | -0.2%
CC(C)CC(=O)Nc1nnc(-c2ccco2)s1 | 26.0% | ? | 2.51µM* | 20.7% | ? | 16.4µM*
Cc1csc2c(N3CCN(C(=O)Nc4ccccc4)CC3)ncnc12 | nt | -1.4% | -17.8% | -4.5% | ? | -6.4%
C/C(=C\c1ccc(N)cc1)c1nc2ccccc2[nH]1 | nt | 2.51µM* | 2.24µM* | ? | 3.01µM* | ?
Cc1nn(C)c(C(=O)N/N=C/c2ccc(Br)cc2)c1Cl | 1.0% | -0.6% | 2.7% | 3.5% | -9.7% | 1.1%
NC(=S)n1[nH]c(-c2ccc([N+](=O)[O-])cc2)c(N=Nc2cccc(Cl)c2)c1=O | -62.1% | -14.1% | -22.5% | -1.2% | -16.8% | -20.2%
CCc1cccc(NC(=O)CSc2ncc3c(n2)-c2ccccc2N(Cc2ccccc2C)S3(=O)=O)c1 | nt | nt | nt | nt | 5.8% | nt
O=C(Nc1ccc(Cl)cc1)c1cccc(NC2=NC3CS(=O)(=O)CC3S2)c1 (stereo unspecified) | nt | 2.1% | -1.1% | nt | ? | 4.8%
CCCCN(C)CCCNC(=O)Cn1ncc2c3ccccc3n(Cc3cccc(Cl)c3)c2c1=O | 6.5% | nt | nt | nt | -6.5% | nt

Assay outcomes deposited in PubChem BioAssay by National Center for Advancing Translational Sciences (NCATS).
